PubChem BioAssay (EPA / NIEHS)
Values joined by “and” are separate entries in the source; they are usually repeats but may differ in a detail not shown here. Identical values can stand only once. Results filed as inconclusive are left out. Some compounds were tested as several samples or in several runs, with calls that do not always agree. Active and inactive are the calls of the source. Rule for the calls, unless noted: active = hit-call score of the fitted dose curve at least 0.9, where 1 is the maximum; inactive = score below 0.9.

Assays:
[1] = target: Hypoxia-inducible factor 1-alpha (Homo sapiens) (UniProt Q16665); experiment: ATG_HIF1a_CIS: Attagene CIS-FACTORIAL HepG2 Assay for human Hypoxia Inducible Factor 1 (HIF1A) (AID 2282951); conditions: HepG2 Attagene cis-factorial HIF1a reporter transcription; actives raise or lower the signal
Sequence of Hypoxia-inducible factor 1-alpha (Homo sapiens) (Q16665 whole entry, looked up): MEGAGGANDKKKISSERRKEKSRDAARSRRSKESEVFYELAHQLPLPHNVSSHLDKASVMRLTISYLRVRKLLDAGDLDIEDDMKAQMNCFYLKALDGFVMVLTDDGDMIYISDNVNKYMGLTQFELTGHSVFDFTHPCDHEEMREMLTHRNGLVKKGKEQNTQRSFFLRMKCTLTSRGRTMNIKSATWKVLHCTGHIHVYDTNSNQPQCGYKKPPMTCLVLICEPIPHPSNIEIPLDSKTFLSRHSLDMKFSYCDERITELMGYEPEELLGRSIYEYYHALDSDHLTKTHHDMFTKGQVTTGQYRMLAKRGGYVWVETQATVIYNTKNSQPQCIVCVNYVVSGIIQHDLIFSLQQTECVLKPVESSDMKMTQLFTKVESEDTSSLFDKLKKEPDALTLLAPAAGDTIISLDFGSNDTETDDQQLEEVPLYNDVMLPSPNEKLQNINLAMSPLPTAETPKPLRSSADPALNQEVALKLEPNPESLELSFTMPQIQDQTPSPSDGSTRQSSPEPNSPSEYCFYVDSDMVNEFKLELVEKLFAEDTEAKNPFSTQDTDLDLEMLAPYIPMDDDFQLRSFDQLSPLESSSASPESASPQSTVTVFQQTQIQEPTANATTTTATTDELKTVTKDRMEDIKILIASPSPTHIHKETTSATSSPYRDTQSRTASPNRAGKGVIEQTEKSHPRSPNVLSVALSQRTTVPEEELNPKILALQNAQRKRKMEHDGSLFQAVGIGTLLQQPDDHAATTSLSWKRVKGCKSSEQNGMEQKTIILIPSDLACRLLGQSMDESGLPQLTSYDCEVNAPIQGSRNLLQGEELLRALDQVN
Summary of the method: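 After 24 h chemical exposure of reporter-transfected HepG2 cells, reporter cDNA was PCR-amplified, labelled by 6-FAM primer extension (2 min 95 C, 20 s 68 C, 10 min 72 C), HpaI-cut (2 h, 37 C) and analysed by CE.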

[2] = target: Hepatocyte nuclear factor 6 (Homo sapiens) (UniProt Q9UBC0); experiment: ATG_HNF6_CIS: Attagene CIS-FACTORIAL HepG2 Assay for human Hepatocyte Nuclear Factor 6 (HNF6) (AID 2282952); conditions: HepG2 Attagene cis-factorial HNF6 reporter transcription; actives raise or lower the signal
Sequence of Hepatocyte nuclear factor 6 (Homo sapiens) (Q9UBC0 whole entry, looked up, the tested form may be a part): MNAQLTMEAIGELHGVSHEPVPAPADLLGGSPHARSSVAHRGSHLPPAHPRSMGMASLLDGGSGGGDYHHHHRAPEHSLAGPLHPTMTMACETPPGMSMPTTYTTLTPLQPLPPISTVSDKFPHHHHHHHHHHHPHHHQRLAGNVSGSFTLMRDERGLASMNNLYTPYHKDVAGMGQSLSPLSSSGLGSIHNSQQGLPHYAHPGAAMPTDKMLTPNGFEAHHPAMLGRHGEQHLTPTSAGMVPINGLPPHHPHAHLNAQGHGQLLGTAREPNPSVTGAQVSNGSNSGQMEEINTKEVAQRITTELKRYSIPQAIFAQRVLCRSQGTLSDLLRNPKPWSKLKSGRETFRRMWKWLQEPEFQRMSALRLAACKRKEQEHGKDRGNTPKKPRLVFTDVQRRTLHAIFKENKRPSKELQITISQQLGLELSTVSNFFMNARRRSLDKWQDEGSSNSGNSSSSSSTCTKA
Summary of the method: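 Reporter mRNA induction or loss in HepG2 after 24 h exposure; transient cis-MRTU transfection; fragments quantified by capillary electrophoresis; bidirectional analysis, DMSO as negative control.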

[3] = target: Heat shock factor protein 1 (Homo sapiens) (UniProt Q00613); experiment: ATG_HSE_CIS: Attagene CIS-FACTORIAL HepG2 Assay for human Heat Shock Transcription Factor 1 (HSE) (AID 2282953); conditions: HepG2 HSE cis-reporter, Attagene RNA transcription; actives raise or lower the signal
Sequence of Heat shock factor protein 1 (Homo sapiens) (Q00613 whole entry, looked up, the tested form may be a part): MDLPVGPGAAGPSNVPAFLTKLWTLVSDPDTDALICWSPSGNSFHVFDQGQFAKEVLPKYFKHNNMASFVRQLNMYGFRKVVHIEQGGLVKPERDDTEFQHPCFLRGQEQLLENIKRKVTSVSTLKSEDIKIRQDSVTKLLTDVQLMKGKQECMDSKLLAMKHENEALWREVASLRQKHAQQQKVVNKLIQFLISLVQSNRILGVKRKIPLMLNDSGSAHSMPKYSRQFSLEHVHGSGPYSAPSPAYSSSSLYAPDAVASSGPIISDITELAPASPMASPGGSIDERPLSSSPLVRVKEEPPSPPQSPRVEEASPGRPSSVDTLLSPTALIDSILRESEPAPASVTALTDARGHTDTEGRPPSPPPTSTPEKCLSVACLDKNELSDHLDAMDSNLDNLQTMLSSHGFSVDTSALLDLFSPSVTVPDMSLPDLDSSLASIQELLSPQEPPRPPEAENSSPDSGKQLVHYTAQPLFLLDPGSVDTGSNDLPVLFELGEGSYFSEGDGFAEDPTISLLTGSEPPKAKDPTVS
Summary of the method: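 Cells were transfected with cis-element-driven reporter constructs, dosed for 24 h, then total RNA was reverse-transcribed and reporter cDNA amplified, FAM-labelled and digested with HpaI. Fragments were resolved by capillary electrophoresis; gain or loss was fitted against DMSO.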

[4] = ATG_MRE_CIS: Attagene CIS-FACTORIAL HepG2 Assay for human Metal Responsive Element (MRE) (AID 2282954); conditions: HepG2 MRE cis-reporter transcription, Attagene multiplex; actives raise or lower the signal
Summary of the method: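 HepG2 cells transiently transfected with cis-element-driven reporter units; mRNA measured 24 h after dosing. Reporter transcripts quantified by RT-PCR, FAM labelling, HpaI digestion and capillary electrophoresis; bidirectional fit versus DMSO.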

[5] = ATG_PBREM_CIS: Attagene CIS-FACTORIAL HepG2 Assay for human Phenobarbital-responsive Enhancer Module (PBREM) (AID 2282955); conditions: HepG2 PBREM cis-reporter, Attagene multiplexed transcription; actives raise or lower the signal
Summary of the method: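 Measures endogenous factor action on a phenobarbital-responsive enhancer module. HepG2 transiently carrying cis reporters, 24 h treatment, mRNA read-out by RT-PCR plus capillary electrophoresis.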

[6] = target: Paired box protein Pax-6 (Homo sapiens) (UniProt P26367); experiment: ATG_Pax6_CIS: Attagene CIS-FACTORIAL HepG2 Assay for human Paired Box 6 (PAX6) (AID 2282956); conditions: HepG2 CIS-FACTORIAL PAX6 reporter transcription, RNA readout; actives raise or lower the signal
Sequence of Paired box protein Pax-6 (Homo sapiens) (P26367 whole entry, looked up): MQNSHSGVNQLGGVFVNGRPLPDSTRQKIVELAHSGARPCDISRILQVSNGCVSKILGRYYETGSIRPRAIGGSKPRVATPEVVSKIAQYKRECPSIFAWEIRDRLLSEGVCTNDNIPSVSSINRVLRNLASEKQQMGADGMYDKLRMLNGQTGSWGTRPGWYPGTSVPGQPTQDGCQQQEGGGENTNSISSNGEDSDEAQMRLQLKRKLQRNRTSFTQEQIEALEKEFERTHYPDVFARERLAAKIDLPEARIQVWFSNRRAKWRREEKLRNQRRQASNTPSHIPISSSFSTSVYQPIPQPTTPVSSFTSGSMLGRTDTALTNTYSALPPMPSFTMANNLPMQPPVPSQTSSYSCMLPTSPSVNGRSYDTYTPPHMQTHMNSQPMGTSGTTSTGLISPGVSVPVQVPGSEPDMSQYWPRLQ
Summary of the method: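 Multiplexed cis-reporter HepG2 system; 24 h treatment; reporter mRNA read by RT-PCR/CE fluorescence; bidirectional fit vs DMSO.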

[7] = ATG_PXRE_CIS: Attagene CIS-FACTORIAL HepG2 Assay for human Pregnane X Receptor Element (PXRE) (AID 2282957); conditions: HepG2 Attagene CIS-FACTORIAL PXRE reporter, mRNA; actives raise or lower the signal
Summary of the method: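 Transiently transfected HepG2 cells were dosed and incubated for 24 h. RNA was then isolated, DNase-treated, reverse-transcribed and reporter sequences amplified. Labeled, HpaI-digested fragments were quantified by capillary electrophoresis against DMSO.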

[8] = ATG_PPRE_CIS: Attagene CIS-FACTORIAL HepG2 Assay for human Peroxisome Proliferator-activated Response Element (PPRE) (AID 2282958); conditions: HepG2 PPRE cis-element reporter, Attagene transcription factor profiling; actives raise or lower the signal
Summary of the method: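 PPRE activity in HepG2: transient cis-reporter transfection, 24 h compound incubation, reporter mRNA by RT-PCR and CE fluorescence; gain/loss fitted against DMSO.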

[9] = ATG_RORE_CIS: Attagene CIS-FACTORIAL HepG2 Assay for human RAR-related Orphan Receptor Element (RORE) (AID 2282959); conditions: HepG2 Attagene cis-factorial RORE reporter, mRNA; actives raise or lower the signal
Summary of the method: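 A 24-hour exposure of transfected HepG2 hepatoma cells precedes RNA isolation and reporter RT-PCR. Labeled products are digested with HpaI and resolved by capillary electrophoresis, with gain or loss of signal scored relative to DMSO.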

[10] = ATG_Sox_CIS: Attagene CIS-FACTORIAL HepG2 Assay for human SRY-box transcription factor (SOX) (AID 2282960); conditions: HepG2 Attagene cis-factorial SOX reporter, mRNA; actives raise or lower the signal
Summary of the method: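 HepG2, cis reporter units, 24 h exposure. Reporter mRNA: RT-PCR → FAM labelling → HpaI → CE fluorescence. Bidirectional fit vs DMSO.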

[11] = target: Transcription factor Sp1 (Homo sapiens) (UniProt P08047); experiment: ATG_Sp1_CIS: Attagene CIS-FACTORIAL HepG2 Assay for human Specificity Protein 1 (Sp1) (AID 2282961); conditions: HepG2 Sp1 cis-reporter transcription, actives raise or lower the signal
Sequence of Transcription factor Sp1 (Homo sapiens) (P08047 whole entry, looked up, the tested form may be a part): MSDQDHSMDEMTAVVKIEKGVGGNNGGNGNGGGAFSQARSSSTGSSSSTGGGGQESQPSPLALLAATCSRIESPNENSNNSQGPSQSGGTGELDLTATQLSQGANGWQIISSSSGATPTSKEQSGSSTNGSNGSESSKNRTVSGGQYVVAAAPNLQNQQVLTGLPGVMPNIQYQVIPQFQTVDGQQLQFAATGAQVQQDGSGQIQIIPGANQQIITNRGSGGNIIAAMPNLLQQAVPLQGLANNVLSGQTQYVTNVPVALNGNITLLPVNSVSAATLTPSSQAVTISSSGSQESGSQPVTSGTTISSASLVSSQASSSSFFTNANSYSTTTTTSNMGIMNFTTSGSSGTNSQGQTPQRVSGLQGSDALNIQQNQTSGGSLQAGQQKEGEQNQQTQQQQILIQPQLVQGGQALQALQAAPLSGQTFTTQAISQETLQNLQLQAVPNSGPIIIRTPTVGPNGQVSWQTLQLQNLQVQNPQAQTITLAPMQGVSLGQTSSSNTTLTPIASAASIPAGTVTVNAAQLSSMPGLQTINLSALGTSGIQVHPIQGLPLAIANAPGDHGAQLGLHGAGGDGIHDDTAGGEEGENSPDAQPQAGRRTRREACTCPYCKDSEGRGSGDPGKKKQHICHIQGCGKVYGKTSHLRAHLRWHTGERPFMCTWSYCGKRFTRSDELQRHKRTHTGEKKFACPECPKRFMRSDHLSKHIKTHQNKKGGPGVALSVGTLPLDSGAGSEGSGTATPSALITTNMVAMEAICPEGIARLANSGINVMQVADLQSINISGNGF
Summary of the method: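 Liver-derived HepG2 cells, cis-element reporter library, 24 h treatment; RNA isolated, cDNA amplified with reporter-specific primers, FAM-labeled fragments sized on capillary analyzer. DMSO baseline, bidirectional curve fit.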

[12] = ATG_SREBP_CIS: Attagene CIS-FACTORIAL HepG2 Assay for human Sterol Regulatory Element Binding (SREBP) (AID 2282962); conditions: HepG2 Attagene cis-factorial SREBP reporter, mRNA; actives raise or lower the signal
Summary of the method: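 mRNA induction of transfected cis-promoter reporters in HepG2 cells, 24 h post-dose. Detection: RT-PCR with 6-FAM-labelled products, HpaI digest, capillary electrophoresis. DMSO served as negative control and baseline.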

[13] = target: Signal transducer and activator of transcription 3 (Homo sapiens) (UniProt P40763); experiment: ATG_STAT3_CIS: Attagene CIS-FACTORIAL HepG2 Assay for human Signal Transducer and Activator of Transcription 3 (STAT3) (AID 2282963); conditions: HepG2, Attagene cis-factorial STAT3 reporter transcription; actives raise or lower the signal
Sequence of Signal transducer and activator of transcription 3 (Homo sapiens) (P40763 whole entry, looked up): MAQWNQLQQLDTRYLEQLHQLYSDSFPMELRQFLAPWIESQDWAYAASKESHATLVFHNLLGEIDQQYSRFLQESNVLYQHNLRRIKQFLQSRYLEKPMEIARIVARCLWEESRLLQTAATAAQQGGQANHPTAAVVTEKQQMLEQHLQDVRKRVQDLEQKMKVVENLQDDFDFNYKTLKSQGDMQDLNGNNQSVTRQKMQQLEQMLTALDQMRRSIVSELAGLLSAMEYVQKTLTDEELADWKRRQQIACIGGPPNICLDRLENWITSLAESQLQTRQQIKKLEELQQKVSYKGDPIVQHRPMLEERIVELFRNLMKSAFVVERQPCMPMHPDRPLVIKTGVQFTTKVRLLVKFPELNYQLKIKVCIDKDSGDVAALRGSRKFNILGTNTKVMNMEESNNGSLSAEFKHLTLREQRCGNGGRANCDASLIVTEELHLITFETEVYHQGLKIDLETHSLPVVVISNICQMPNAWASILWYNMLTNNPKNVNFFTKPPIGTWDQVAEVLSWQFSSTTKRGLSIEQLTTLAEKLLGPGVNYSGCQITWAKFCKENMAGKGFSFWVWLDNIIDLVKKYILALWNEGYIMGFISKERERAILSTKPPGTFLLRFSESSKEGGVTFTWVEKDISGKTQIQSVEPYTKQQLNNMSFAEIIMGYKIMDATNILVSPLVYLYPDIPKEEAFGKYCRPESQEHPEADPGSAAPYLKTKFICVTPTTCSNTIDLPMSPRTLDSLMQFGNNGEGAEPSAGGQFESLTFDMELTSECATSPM
Summary of the method: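 HepG2 cells transiently transfected with multiple cis-element-driven reporter units report endogenous transcription factor activity. After 24 h compound exposure, reporter mRNA is measured by RT-PCR, 6-FAM labelling, HpaI digestion and capillary electrophoresis. Fitted bidirectionally versus DMSO.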

[14] = ATG_TA_CIS: Attagene CIS-FACTORIAL HepG2 Assay for human TA Basal Promoter (AID 2282964); conditions: HepG2 Attagene CIS-factorial TA basal promoter reporter; actives raise or lower the signal
Summary of the method: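 Steps: transfect HepG2 with MRTUs; dose 24 h; isolate RNA, DNase-treat, reverse-transcribe; PCR and FAM-label reporter cDNA; digest with HpaI 2h at 37 C; run capillary electrophoresis. Activity fitted both directions against DMSO.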

[15] = ATG_TCF_b_cat_CIS: Attagene CIS-FACTORIAL HepG2 Assay for human T-Cell-Factor with beta-catenin (TCF/b-cat) (AID 2282965); conditions: HepG2 TCF/beta-catenin cis-reporter transcription, actives raise or lower the signal
Summary of the method: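 HepG2, transient MRTU transfection, cis-element-driven reporters (endogenous TFs). 24 h compound exposure. Readout: reporter mRNA by RT-PCR + 6-FAM primer extension, HpaI digest, capillary electrophoresis. Gain/loss fit vs DMSO baseline.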

[16] = ATG_TAL_CIS: Attagene CIS-FACTORIAL HepG2 Assay for human TAL Basal Promoter (AID 2282966); conditions: HepG2 Attagene cis-factorial TAL promoter reporter; actives raise or lower the signal;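 note: background control endpoint measuring basal TAL promoter reporter mRNA not a specific factor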
Summary of the method: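 Readout: reporter mRNA, fluorescence by CE. System: HepG2, transient multi-reporter transfection, endogenous TF activity. Exposure: 24 h. Analysis: bidirectional, DMSO-normalized; background control.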

[17] = ATG_TGFb_CIS: Attagene CIS-FACTORIAL HepG2 Assay for human Transforming Growth Factor (TGF) (AID 2282967); conditions: HepG2 Attagene CIS TGFb reporter, mRNA transcription; actives raise or lower the signal
Summary of the method: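 Cells were dosed for 24 hours, after which total RNA was reverse-transcribed and reporter sequences amplified, labeled and sized by capillary electrophoresis. Activity was fitted in both directions against DMSO.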

[18] = ATG_VDRE_CIS: Attagene CIS-FACTORIAL HepG2 Assay for human Vitamin D Receptor Element (VDRE) (AID 2282968); conditions: HepG2 VDRE cis-reporter transcription, actives raise or lower the signal
Summary of the method: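 Transiently transfected HepG2 cells carrying cis-regulated reporter transcription units were exposed for 24 h. Reporter mRNA was measured by RT-PCR with fluorescent labelling and capillary electrophoresis, and fitted in both directions against DMSO.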

[19] = target: Nuclear receptor subfamily 1 group I member 3 (Homo sapiens) (UniProt Q14994); experiment: ATG_CAR_TRANS: Attagene TRANS-FACTORIAL HepG2 Assay for human Constitutive Androstane Receptor (CAR) (AID 2282969; active = hit-call score of the fitted dose curve at least 0.9, where 1 is the maximum;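 note: activators raise reporter mRNA above DMSO so AC50 marks induction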); conditions: HepG2 Attagene TRANS-FACTORIAL CAR reporter
Sequence of Nuclear receptor subfamily 1 group I member 3 (Homo sapiens) (Q14994 whole entry, looked up, the tested form may be a part): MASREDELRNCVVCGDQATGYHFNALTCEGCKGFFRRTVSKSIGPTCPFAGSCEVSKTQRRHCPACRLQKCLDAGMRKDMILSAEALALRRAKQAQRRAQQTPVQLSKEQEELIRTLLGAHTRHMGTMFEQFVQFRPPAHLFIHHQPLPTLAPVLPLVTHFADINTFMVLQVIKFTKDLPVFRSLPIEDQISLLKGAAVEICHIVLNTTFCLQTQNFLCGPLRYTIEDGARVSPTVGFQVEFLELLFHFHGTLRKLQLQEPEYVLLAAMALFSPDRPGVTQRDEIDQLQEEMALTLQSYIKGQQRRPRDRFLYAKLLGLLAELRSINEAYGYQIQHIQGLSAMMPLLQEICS
Summary of the method: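 HepG2 cells transiently transfected with GAL4-UAS reporter units; TRANS format reads activity of exogenous chimeric NR-Gal4 protein. After 24 h dosing, reporter mRNA quantified by RT-PCR, 6-FAM labelling and capillary electrophoresis; gain of signal fitted against DMSO.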

Measured: AC50

COCC(=O)N(c1c(C)cccc1C)[C@H](C)C(=O)OC
inactive: [1] | [2] | [3] | [4] | [5] | [6] | [8] | [9] | [10] | [11] | [12] | [13] | [14] | [15] | [16] | [17] | [18]
active: [7] 27.7 µM

N#Cc1ccc(Cl)cc1
inactive: [1] | [2] | [3] | [4] | [5] | [6] | [8] | [9] | [10] | [11] | [12] | [13] | [14] | [15] | [16] | [17] | [18]
active: [7] 54.6 µM

O=c1oc2ccccc2c(O)c1C(CC(O)c1ccc(-c2ccc(Br)cc2)cc1)c1ccccc1 (stereo not drawn)
active: [1] 14.6 µM | [3] 48.7 µM and 59.6 µM | [4] 40.3 µM and 31.9 µM | [5] 31.7 µM | [6] 46.5 µM and 31.9 µM | [7] 8.03 µM and 7.59 µM | [8] 10.8 µM and 227 nM | [11] 14.4 µM | [12] 8.18 µM | [15] 21.1 µM and 11.5 µM | [16] 41.7 µM | [18] 22.4 µM and 8.54 µM
inactive: [1] | [2] | [5] | [9] | [10] | [11] | [12] | [13] | [16] | [17]

COP(=S)(OC)Oc1cc(Cl)c(I)cc1Cl
inactive: [5] | [8] | [13] | [14] | [16] | [17] | [19]
active: [1] 33.4 µM | [2] 27.2 µM | [3] 62.1 µM | [4] 37.5 µM | [6] 33.4 µM | [7] 8.06 µM | [9] 15 µM | [10] 33.4 µM | [11] 33.4 µM | [12] 37.3 µM | [15] 48.6 µM | [18] 24.7 µM

Nc1ccc(N)cc1
inactive: [1] | [2] | [4] | [5] | [6] | [7] | [9] | [10] | [11] | [12] | [13] | [15] | [16] | [17] | [18]
active: [1] 100 µM | [7] 33 µM | [15] 27.7 µM | [17] 23.8 µM

CC(C)(C)c1cc([N+](=O)[O-])cc(C(C)(C)C)c1O
active: [4] 42.4 µM | [5] 2.52 µM | [7] 4.23 µM | [8] 12.8 µM | [9] 28.7 µM | [17] 26.3 µM
inactive: [1] | [2] | [3] | [6] | [10] | [11] | [12] | [13] | [14] | [15] | [16]
